# From PubChem BioAssay (Tox21)
# Several values for one entry are separate records, joined by “and”; a condition that tells them apart may be missing. Equal values may be shown once. Inconclusive results are not listed. Where a call stands in place of a potency, no number is given. Where a structure was tested more than once in an assay, its records may differ in their call. Activity calls are given as the source filed them. Unless noted, calls come from the whole dose curve; as a rule, active = well fitted curve in the direction sought with a large enough effect in the repeat runs; inconclusive = weak or mixed curves; inactive = no such curve, though single readings can be large; an effect the other way counts as inactive or inconclusive.
# Legend:
# [1] = target: Retinoic acid receptor RXR-alpha (Homo sapiens) (UniProt P19793); test: qHTS assay to identify small molecule agonists of the RXR signaling pathway (AID 1159527; calls by dose curve; note: nearly all actives have a fitted effect of over 35% in size; note: potency is the fitted concentration of half-maximal effect)
# Chain of Retinoic acid receptor RXR-alpha (Homo sapiens) (P19793 whole entry, looked up): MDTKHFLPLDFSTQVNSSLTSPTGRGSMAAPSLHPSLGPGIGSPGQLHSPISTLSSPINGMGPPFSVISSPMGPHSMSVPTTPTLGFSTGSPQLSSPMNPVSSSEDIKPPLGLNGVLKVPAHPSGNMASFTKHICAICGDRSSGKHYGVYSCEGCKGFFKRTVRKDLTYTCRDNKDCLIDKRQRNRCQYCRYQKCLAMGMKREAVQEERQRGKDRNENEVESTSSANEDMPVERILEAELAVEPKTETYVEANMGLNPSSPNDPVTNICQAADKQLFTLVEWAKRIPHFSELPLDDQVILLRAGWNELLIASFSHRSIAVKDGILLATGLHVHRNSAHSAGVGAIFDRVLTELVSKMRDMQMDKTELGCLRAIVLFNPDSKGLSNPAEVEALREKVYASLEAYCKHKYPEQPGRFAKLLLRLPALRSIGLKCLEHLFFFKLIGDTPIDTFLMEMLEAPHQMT
# Procedure, shortened: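 Using 9-cis retinoic acid as the reference agonist, chemicals were tested in HEK 293T cells […] for 16 hr; substrate loading lasted 2 hr at room temperature.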
# [2] = qHTS assay to identify small molecule antagonists of the retinoid acid receptor (RAR) signaling pathway - cell viability counter screen (AID 1159551); note: nearly all actives have a fitted effect of over 35% in size
# Procedure, shortened: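 C3RL4 RARE-luciferase line; cpds + retinol 1 uM final, 6 h, 37 C/5% CO2; CellTiter-Glo ATP luminescence, 30 min RT.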
# [3] = qHTS assay to identify small molecule antagonists of the retinoic acid receptor (RAR) signaling pathway (AID 1159552; note: nearly all actives have a fitted effect of over 50% in size; note: potency is the fitted concentration of half-maximal effect)
# Procedure, shortened: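 Test chemicals and DMSO controls were pin-transferred onto C3RL4 cells a day after seeding; retinol (1 uM final) followed at once. Luminescent reporter output was quantified after 6 hr of co-incubation and 30 min with detection reagent.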
# [4] = qHTS assay to identify small molecule agonists of the retinoic acid receptor (RAR) signaling pathway (AID 1159553); note: potency is the fitted concentration of half-maximal effect
# Procedure, shortened: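 RARE-luc C3RL4 cells; overnight attachment 37 C/5% CO2; compound (DMSO) 6 hr; luciferase reagent, 30 min RT; luminescence read-out.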
# [5] = qHTS assay to identify small molecule agonists of the RXR signaling pathway - cell viability counter screen (AID 1159529); note: series mostly up to about 77 µM; nearly all actives have a fitted effect of over 50% in size
# Procedure, shortened: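 Compounds dissolved in DMSO were pinned onto HEK 293T cells carrying a beta-lactamase reporter under RXR-alpha control and incubated 16 hr. Cytotoxicity was then quantified by CellTiter-Glo luminescence.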
# [6] = qHTS assay to identify small molecule agonists of the estrogen related receptor (ERR) signaling pathway (AID 1224820)
# Procedure, shortened: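 Luminescence readout (One-Glo, 30 min RT) from NTP-supplied ERR cell line exposed to compounds for 18 h at 37 C. Cells seeded 2,000 per well and pre-incubated 6 h before pin-tool compound transfer.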
# [7] = qHTS assay to identify small molecule antagonists of the estrogen related receptor signaling pathway with the pleiotropic PPARgamma coactivator (PGC) cell viability counter screen (AID 1224822; note: series mostly up to about 46 µM)
# Procedure, shortened: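 Fluorescence read-out of CellTiter-Fluor after 30 min at 37 C; PGC/ERR cells, 2,000 per well, had been exposed to DMSO-dissolved compounds for 17.5 h following a 6 h pre-incubation.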
# [8] = qHTS assay to identify small molecule antagonists of the estrogen related receptor (ERR) signaling pathway - cell viability counter screen (AID 1224818); note: series mostly up to about 46 µM
# Procedure, shortened: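 Fluorescence from CellTiter-Fluor, read 30 min after reagent addition at 37 C, measured viability of ERR cells exposed to compounds for 17.5 h. Cells had settled 6 h before dosing.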
# [9] = qHTS assay to identify small molecule antagonists of the estrogen related receptor (ERR) signaling pathway (AID 1224819;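 note: luminescence from an ERR-driven luciferase reporter measured with One-Glo reagent; series mostly up to about 46 µM; nearly all actives have a fitted effect of over 50% in size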)
# Procedure, shortened: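 Luminescence readout (One-Glo, 30 min, RT) of ERR cell line after 18 h compound exposure at 37 C; cells seeded 2,000/well, pre-incubated 6 h, compounds pinned from DMSO stocks.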
# [10] = tested on: estrogen-related receptor alpha (ERRalpha) with PGC-1alpha coactivator, human; test: qHTS assay to identify small molecule antagonists of the estrogen related receptor signaling pathway with the pleiotropic PPARgamma coactivator (PGC) (AID 1224821; calls by dose curve;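 note: series mostly up to about 46 µM; lower luminescence signal means antagonism of PGC/ERR signalling; nearly all actives have a fitted effect of over 50% in size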)
# Procedure, shortened: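 PGC/ERR reporter cells; 6 h pre-incubation 37 C/5% CO2; pin-tool compound in DMSO, 18 h 37 C; One-Glo added, 30 min RT; luminescence read. qHTS antagonist mode.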
smiles,measurement,setting,value
CC(C)=CCCC(C)CCO (stereo not given),Potency,[1],inactive
same,Potency,[2],inactive
same,Potency,[3],inactive
same,Potency,[4],inactive
CCCC(=O)O,Potency,[1],inactive
same,Potency,[2],inactive
same,Potency,[3],inactive
same,Potency,[4],inactive
Cn1cnc([N+](=O)[O-])c1Sc1ncnc2nc[nH]c12,Potency,[1],inactive
same,Potency,[5],inactive
same,Potency,[2],inactive
same,Potency,[3],48.3 µM (active) and inactive
same,Potency,[4],inactive
same,outcome,[6],inactive
same,Potency,[7],inactive
C#C[C@]1(O)CC[C@H]2[C@@H]3CCc4cc(OC)ccc4[C@H]3CC[C@@]21C,Potency,[1],inactive
same,Potency,[2],inactive
same,Potency,[3],inactive
same,Potency,[4],inactive
CCOCCOCCO,Potency,[1],inactive
same,Potency,[2],inactive
CCC(C)c1ccccc1O (stereo not given),Potency,[1],inactive
same,Potency,[5],inactive
same,Potency,[2],inactive
same,Potency,[3],inactive
same,Potency,[4],inactive
CC(C)OC=O,Potency,[1],inactive
same,Potency,[2],inactive
same,Potency,[3],inactive
same,Potency,[4],inactive
Cc1cccc(C(=O)O)c1,Potency,[1],27.5 µM (active)
same,Potency,[2],inactive
same,Potency,[3],inactive
same,Potency,[4],inactive
Cc1[nH]c(=O)c(C#N)cc1-c1ccncc1,Potency,[1],inactive
same,Potency,[2],inactive
same,Potency,[3],inactive
same,Potency,[4],inactive
same,Potency,[8],inactive
same,Potency,[7],inactive
CC(=O)c1ccccn1,Potency,[1],inactive
same,Potency,[2],inactive
same,Potency,[3],inactive
same,Potency,[4],inactive
Nc1ncnc2nc[nH]c12,Potency,[1],inactive
same,Potency,[5],inactive
same,Potency,[3],inactive
same,Potency,[4],inactive
O=P(O)(O)O,Potency,[1],inactive
same,Potency,[2],inactive
same,Potency,[3],inactive
same,Potency,[4],inactive
CC(C(=O)O)c1cccc(C(=O)c2ccccc2)c1 (stereo not given),Potency,[1],inactive
same,Potency,[5],inactive
same,Potency,[2],inactive
same,Potency,[3],inactive
same,Potency,[4],inactive
same,Potency,[8],inactive
same,Potency,[9],inactive
same,outcome,[6],inactive
same,Potency,[10],inactive
same,Potency,[7],inactive
O=C(/C=C/C=C/c1ccc2c(c1)OCO2)N1CCCCC1,Potency,[1],inactive
same,Potency,[2],inactive
same,Potency,[3],inactive
same,Potency,[4],3.86 µM (active) and 1.93 µM (active)
O=C(c1ccccc1)c1ccccc1O,Potency,[1],inactive
same,Potency,[2],inactive
same,Potency,[3],inactive
same,Potency,[4],inactive
